We go through 63 compounds from PubChem BioAssay AID1986 (Sanford-Burnham Center for Chemical Genomics, 2009).

A short description of the experiment: inhibitors of HIV fusion peptide binding, primary screen, biochemical, uHTS, fluorescence dequenching (AID 1986). The following applies: cell-free peptide binding, 30 min, stronger effect = higher value.

Screen size: about 290,000 compounds; about 890 (0.31%) were called active. No stated cut-off is given here; in the data, active means inhibition mostly above about 52% (no sharp cut-off); inactive means mostly below about 76%. For the sample, actives were picked, then their nearest neighbours and some compounds at random.

Usually inhibition stands for the change of the read-out against control, counted positive when it falls.

On to `COc1cc(C(=O)NC(C)CCc2ccccc2)cc(OC)c1OC` (centres undefined), for which the inhibition (at 20 µM) was -1.1% (inactive).
The same measure, in the same setting: to `CC1=C(C#N)c2nc(N)c(C#N)c(C)c2/C1=C\c1ccc(C)cc1` belongs 15.6% (inactive); to `CC1=C(C(=O)Nc2ccc(C(=O)NC(C)c3ccccc3)cc2)SCCO1` (centres undefined), 2.3% (inactive); to `O=C(Nc1cc(S(=O)(=O)N2CCCCC2)ccc1O)c1ccccc1NS(=O)(=O)c1ccc(F)c(F)c1`, 62.7% (active).
On to `O=[N+]([O-])c1cccc(-c2noc(-c3ccco3)n2)c1`, for which the inhibition (at 20 µM) is -2.4% (inactive).
Turning to `CCN1C(=O)/C(=C/N2CCc3ccccc3C2)SC1=S`, where the note is “at 20 µM”, the inhibition was 0.4% (inactive).
In the case of `COc1ccc(NC(=O)CSc2nncc3ccccc23)cc1`, the inhibition (at 20 µM) was -1.5% (inactive).
For `O/N=C\c1ccc2noc(-c3ccc(Cl)cc3)c2c1`, under “at 20 µM”, the inhibition is 0% (inactive).
For `CC(C)c1ccc(S(=O)(=O)/N=C2/C=CC(=O)c3ccccc32)cc1`, under “at 20 µM”, the inhibition was 3.8% (inactive).
`COc1ccc(/C=C2\SC(=N)N(c3nccs3)C2=O)cc1OC`: the inhibition (at 20 µM) is 13.9% (inactive).
Same read-out and setting: as for `COc1ccc(CCNS(=O)(=O)c2cccc3nsnc23)cc1OC`, the figure is 0.3% (inactive); as for `CCN(CC)c1ccc(/C=C/c2nc3ccccc3s2)cc1`, 53% (active); as for `CCOc1ccc2c(c1)c1nnc(SCC(=O)NC3CC3)nc1n2C`, -0.7% (inactive).
On the same count and under the same terms, as for `O=[N+]([O-])c1cccc(S(=O)(=O)c2ccc(N3CCCCC3)c([N+](=O)[O-])c2)c1`, the figure is 2.4% (inactive); as for `CC(=O)c1ccc(-n2nnnc2SCC(=O)Nc2sc(C)c(C)c2C#N)cc1`, 6.6% (inactive); as for `CCCNC(=O)Cn1c(=O)/c(=C\c2ccc(-c3cccc([N+](=O)[O-])c3)o2)s/c1=C\C(=O)C(C)(C)C`, 23.1% (inactive).
`COC(=O)Cn1c2ccc(OC)cc2c2nc3ccccc3nc21`: the inhibition (at 20 µM) was 9.1% (inactive).
Turning to `CCN(CC)c1ccc(/C=C2\SC(=O)N(C(C)C)C2=O)o1`, where the note is “at 20 µM”, the inhibition is 56.4% (active).
Turning to `CCN1CCN(Cc2c(O)ccc3c2O/C(=C\c2ccc(C)cc2)C3=O)CC1`, the inhibition (at 20 µM) is 40.1% (inactive).
For the compound `CN(C)/C=c1\sc2c(C#N)cc(C(=O)c3ccc(Br)cc3)n2c1=O`, for the setting “at 20 µM”, the inhibition is 3.8% (inactive).
For the compound `CC(C)N1CC=C2C(C#N)=C(N)C(C#N)(C#N)[C@H](c3ccoc3)[C@H]2C1`, the inhibition (at 20 µM) was 123% (active).
The same measure, in the same setting: as for `CCNC(=S)NS(=O)(=O)c1ccc(C)cc1`, the figure is -1.7% (inactive); as for `Cc1ccc2c(c1)S/C(=C/c1ccc[n+](C)c1)N2CCO`, -0.9% (inactive).
Take `CCOC(=O)c1cccc(NC(=O)CCn2nc(C)c(S(=O)(=O)N3CCCCC3)c2C)c1`: the inhibition (at 20 µM) was -0.9% (inactive).
On to `CCOC(=O)CNC(=O)CNC(=O)Cn1ccc2ccccc2c1=O`, for which the inhibition (at 20 µM) was -0.8% (inactive).
Turning to `CCN(CC)CCCNC(=O)CNC(=S)N(CCCN1CCOCC1)Cc1cccs1`, the inhibition (at 20 µM) was -0.5% (inactive).
Take `O=C(O)c1ccc(-n2cccc2/C=C2/SC(=O)N(CC(=O)N3CCCC3)C2=O)cc1`: the inhibition (at 20 µM) was 33.4% (inactive).
On the same count and under the same terms, as for `Cc1ccc(NC(=O)C2CCN(S(=O)(=O)c3ccc4c(c3)CCCC(=O)N4)CC2)c(Br)c1`, the figure is 1.8% (inactive).
Consider `CC(=O)c1cc(NC(=O)c2cccc(C(F)(F)F)c2)c(=O)oc1/C=C/N(C)C`, for which the inhibition was 75.6% (active) (at 20 µM) and 91.6% (measured here: repeat confirmation average inhibition, at 18.6 µM).
In the case of `COc1ccc(OC)c(CNC(=O)CCSCc2ccc(F)cc2Cl)c1`, for the setting “at 20 µM”, the inhibition was 0% (inactive).
On to `Cc1ccccc1-n1ncc2c1CC(C)(C)CC2NC(=O)c1cn[nH]c1C` (centres undefined), for which the inhibition (at 20 µM) was -0.7% (inactive).
For `CC(C)Cn1c(N)c(C(=O)COC(=O)c2ccncc2)c(=O)n(C)c1=O`, the inhibition (at 20 µM) was 0.1% (inactive).
For the compound `CCN(CC)c1ccc2cc(C(N)=O)c(=N)oc2c1`, the inhibition (at 20 µM) was 136% (inactive).
Consider `O=C(N/N=C/c1ccccn1)c1cc(C2CC2)[nH]n1`, for which the inhibition (at 20 µM) was -0.3% (inactive).
Take `COc1ccc(Cc2nc3ccc(C(=O)N(C)CCc4cnn(C)c4)cc3o2)cc1OC`: the inhibition (at 20 µM) was 0.7% (inactive).
For `Cc1ccc(NC(=S)NCCN(C2CCCCC2)C2CCCC2)cc1C`, the inhibition (at 20 µM) was 0.4% (inactive).
Still for that read-out and setting: to `CCCCCC(=O)NC(=S)Nc1ccc2oc(=O)ccc2c1` belongs -0.3% (inactive).
Consider `c1cc(CNc2ccc3c(c2)OCO3)ccn1`, for which, where the note is “at 20 µM”, the inhibition is 4.7% (inactive).
As to `O=C(O)CCCCCN1C(=O)/C(=C\c2ccc(-c3ccc(Cl)cc3)o2)SC1=S`, the inhibition (at 20 µM) was 82.2% (active).
For `CC(C)C(=O)NNC(=O)c1csc(-c2cccs2)n1`, the inhibition (at 20 µM) is 0% (inactive).
Consider `Cc1ccc(NC(=O)COC(=O)Cn2cnc3c2c(=O)n(C)c(=O)n3C)c(Cl)c1`, for which the inhibition (at 20 µM) is 1.4% (inactive).
Turning to `Cc1c(N=C2N=C(NC(=O)Nc3ccc(Cl)cc3)c3ccccc32)c(=O)n(-c2ccccc2)n1C`, under “at 20 µM”, the inhibition was 137% (inactive).
With `COc1ccc(C(C)=O)cc1CSc1nc2cc(C(=O)O)ccc2c(=O)n1Cc1ccccc1`, where the note is “at 20 µM”, the inhibition was 62.4% (active).
Consider `Cc1ccc(CNc2ccc3c(c2)OCO3)cc1`, for which the inhibition (at 20 µM) was 112% (active).
Consider `CN(C)/C=C1/C=C(C=O)OC1=O`, for which, where the note is “at 20 µM”, the inhibition was -0.5% (inactive).
As to `N#Cc1c(-c2ccccc2)cc(-c2ccco2)c(C#N)c1N`, the inhibition (at 20 µM) is 70.5% (active).
With `C#CCN1C(=O)S/C(=C\c2ccc(-c3ccc(Cl)c(C(=O)O)c3)o2)C1=O`, the inhibition (at 20 µM) was 18.9% (inactive).
Regarding `CCC(=O)Nc1cc(Cl)ccc1C(=O)O`, the inhibition (at 20 µM) was -0.2% (inactive).
In the case of `Cc1ccc2c(c1)N(CCC(=O)NCCCOC(C)C)C(=O)C(C)O2` (centres undefined), the inhibition (at 20 µM) was -1.1% (inactive).
The same measure, in the same setting: to `O=C(NC1CCc2ccccc21)c1cc(COc2c(F)cccc2F)on1` (centres undefined) belongs 0.3% (inactive).
Still for that read-out and setting: to `CS(=O)(=O)C1=NSC2=NC(=O)/C(=C\c3ccc(-c4ccccc4)o3)C(=N)N21` belongs 34.9% (inactive); to `Cc1ccc2c(c1)NC(=O)c1cc([N+](=O)[O-])ccc1O2`, 2.5% (inactive).
With `COc1cccc2c(=O)c(C(=O)O)c[nH]c12`, where the note is “at 20 µM”, the inhibition is 2% (inactive).
Same read-out and setting: to `COc1ccc(C2(C(=O)NCCCN(C)C)CCOCC2)cc1` belongs 2.4% (inactive); to `CC(=O)c1cccc(N(CC(=O)N2CCOCC2)S(C)(=O)=O)c1`, -1.8% (inactive).
On to `Cc1ccc(S(=O)(=O)Nc2nc(-c3ccc(F)cc3)cs2)cc1`, for which the inhibition (at 20 µM) was 20% (inactive).
With `CCC(=O)Nc1cccc(NC(=O)c2cccc([N+](=O)[O-])c2C)c1`, under “at 20 µM”, the inhibition was 1.2% (inactive).
For `Cc1ccc(/C=C2/SC(=S)N(C3CCCCC3)C2=O)o1`, the inhibition (at 20 µM) was 32.1% (inactive).
Regarding `COc1ccc(CNC(=O)Oc2ccccc2)cc1Cl`, where the note is “at 20 µM”, the inhibition is -0.6% (inactive).
Consider `Clc1ccc(Cn2c(/C=C/c3ccco3)nc3ccccc32)cc1`, for which, where the note is “at 20 µM”, the inhibition was 58.4% (active).
As to `CCOc1cc(/C=N/NC(N)=O)ccc1OCC(=O)Nc1ccc(C)c(C)c1`, under “at 20 µM”, the inhibition is -2% (inactive).
Turning to `N#C/C(=C\c1ccc(-c2cccc(C(F)(F)F)c2)o1)C(=O)Nn1cnnc1`, for the setting “at 20 µM”, the inhibition was 49.6% (inactive).
For the compound `Cc1ccc2nc(N/C(=N/S(=O)(=O)c3cccs3)c3ccccc3Cl)sc2c1`, where the note is “at 20 µM”, the inhibition was 69.2% (active).
